From PubChem BioAssay (NCI)
About 79,000 compounds went through this panel and 15% of them were active in at least one assay; those are over-represented in the sample as a whole. Active and inactive are the calls of the source. Cut-off read from the data, not from the text of the source: active = growth inhibition above about 70%; inactive = the rest.

Key:
[1] = NCI Yeast Anticancer Drug Screen. Data for the rad52 strain (AID 147);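 note: 0% = growth of vehicle-treated control cultures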; conditions: S. cerevisiae rad52 mutant growth inhibition, active compounds read high
Procedure, shortened: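 Inhibition of yeast growth, referenced to vehicle controls, was the measured output for a strain with defective DNA damage repair.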

[2] = NCI Yeast Anticancer Drug Screen. Data for the wt1 strain (AID 149);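 note: 0% = growth of vehicle-treated wt1 cultures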; conditions: S. cerevisiae wt1 strain (SPY 50644) growth inhibition, active compounds read high
Procedure, shortened: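 Measured: growth of wt1 yeast under compound versus vehicle treatment, reported as inhibition.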

[3] = NCI Yeast Anticancer Drug Screen. Data for the rad50EPP+ strain (AID 151);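 note: 0% = growth of vehicle-treated control cultures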; conditions: S. cerevisiae rad50 mutant strain, active compounds read high
Procedure, shortened: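 Genetically defined yeast (rad50EPP+, DNA damage repair alteration) is grown with compound, and inhibition of growth is expressed relative to vehicle-treated controls.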

[4] = NCI Yeast Anticancer Drug Screen. Data for the mgt1 strain (AID 153); conditions: S. cerevisiae mgt1 mutant growth inhibition, active compounds read high
Procedure, shortened: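 In the mgt1 strain, test compounds were added and growth inhibition was determined relative to vehicle-treated controls.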

[5] = NCI Yeast Anticancer Drug Screen. Data for the rad50 strain (AID 155);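 note: 0% = growth of vehicle-only cultures of the same strain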; conditions: S. cerevisiae rad50 strain growth inhibition, active compounds read high
Procedure, shortened: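 Growth of the mutant yeast was measured after compound exposure and referenced to vehicle-treated cultures.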

[6] = NCI Yeast Anticancer Drug Screen. Data for the mec2-1 strain (AID 157); conditions: S. cerevisiae mec2-1 strain, active compounds read high
Procedure, shortened: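 Each compound was tested on mec2-1 yeast, a strain altered in DNA damage repair or cell cycle control. Growth inhibition is reported relative to vehicle.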

[7] = NCI Yeast Anticancer Drug Screen. Data for the sgs1 mgt1 strain (AID 161);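 note: 0% = growth of cultures given vehicle only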; conditions: S. cerevisiae sgs1 mgt1 strain, active compounds read high
Procedure, shortened: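 Test agents were incubated with a DNA-repair-mutant yeast strain. Growth was then read and compared against vehicle-treated controls.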

[8] = NCI Yeast Anticancer Drug Screen. Data for the CLN2oe strain (AID 163);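 note: 0% = growth of vehicle-only control cultures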; conditions: S. cerevisiae CLN2oe strain, active compounds read high
Procedure, shortened: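 First, the altered yeast strain was treated with each compound; second, its growth was measured; finally, inhibition was derived by comparison with vehicle controls.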

[9] = NCI Yeast Anticancer Drug Screen. Data for the cln2 rad14 strain (AID 165);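 note: 0% = growth equal to vehicle treated cultures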; conditions: S. cerevisiae cln2 rad14 strain, active compounds read high
Procedure, shortened: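 Test compounds were added to cln2 rad14 yeast cultures; inhibition of growth was then determined by comparison with vehicle treatment.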

[10] = NCI Yeast Anticancer Drug Screen. Data for the bub3 strain (AID 167); conditions: S. cerevisiae bub3 mutant strain, active compounds read high
Procedure, shortened: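 Whole-cell yeast assay. The mutant strain was incubated with compounds, and growth inhibition was determined by comparison with vehicle-treated cells.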

[11] = NCI Yeast Anticancer Drug Screen. Data for the wt2 strain (AID 169);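 note: 0% = growth of vehicle-treated yeast cultures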; conditions: S. cerevisiae wt2 strain growth inhibition, active compounds read high
Procedure, shortened: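 The panel's yeast strains carry defined changes in DNA repair or cell cycle genes. Each strain is grown with compound, and growth loss is scored relative to vehicle.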

[12] = NCI Yeast Anticancer Drug Screen. Data for the mlh1 strain (AID 171);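 note: 0% = growth of vehicle-treated control cultures of the same strain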; conditions: S. cerevisiae mlh1 strain growth inhibition, active compounds read high
Procedure, shortened: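 Inhibition values reflect reduced yeast growth in the presence of compound, referenced to vehicle controls, using a strain chosen for its alteration in DNA repair or cell cycle control.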

[13] = NCI Yeast Anticancer Drug Screen. Data for the sgs1 strain (AID 173);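 note: 0% = growth of vehicle-only control cultures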; conditions: S. cerevisiae sgs1 mutant, active compounds read high
Procedure, shortened: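 Vehicle-treated cultures served as reference for growth inhibition of a yeast strain altered in DNA damage repair or cell cycle control after compound exposure.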

[14] = NCI Yeast Anticancer Drug Screen. Data for the mlh1 rad18 strain (AID 175); conditions: S. cerevisiae mlh1 rad18 strain growth inhibition, active compounds read high
Procedure, shortened: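 Inhibition values reflect reduced growth of mutant yeast versus vehicle-treated controls following compound exposure; the mutations affect DNA damage repair.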

[15] = NCI Yeast Anticancer Drug Screen. Data for the rad18 strain (AID 177); conditions: S. cerevisiae rad18 mutant growth inhibition, active compounds read high
Procedure, shortened: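 Steps: expose repair-mutant yeast to compound; measure growth; express as inhibition relative to vehicle control.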

[16] = at 5.0 µM (retest, dose inferred, filed as 0.5)
[17] = at 50.0 µM (retest, dose inferred, filed as 5.0)

Measured: growth inhibition

Nc1nc(N)c2nc(CNc3ccc(C(=O)NC(CCC(=O)O)C(=O)O)cc3F)cnc2n1 (stereo not drawn)
active: [1]; at 33.0 µM 82% | [1]; at 100.0 µM 89% | [2]; at 100.0 µM 78% | [5]; [17] 86% | [5]; at 100.0 µM 74% | [6]; at 11.0 µM 81% | [6]; at 33.0 µM 93% | [6]; [17] 97% | [6]; at 50.0 µM 86.7% | [6]; at 100.0 µM 94% | [10]; [17] 82% | [10]; at 100.0 µM 73% | [15]; at 33.0 µM 72% | [15]; at 100.0 µM 80%
inactive: [1]; at 1.2 µM 28% | [1]; at 3.7 µM 42% | [1]; at 11.0 µM 62% | [2]; at 1.2 µM 13% | [2]; at 3.7 µM 12% | [2]; at 11.0 µM 17% | [2]; at 33.0 µM 50% | [3]; at 1.2 µM 23% | [3]; at 3.7 µM 13% | [3]; at 11.0 µM 13% | [3]; at 33.0 µM 15% | [3]; at 100.0 µM 39% | [4]; at 1.2 µM 19% | [4]; at 3.7 µM 16% | [4]; at 11.0 µM 15% | [4]; at 33.0 µM 36% | [4]; at 100.0 µM 63% | [5]; at 1.2 µM 7% | [5]; at 3.7 µM 18% | [5]; [16] 13% | [5]; at 11.0 µM 30% | [5]; at 33.0 µM 55% | [5]; at 50.0 µM 43% | [6]; at 1.2 µM 19% | [6]; at 3.7 µM 26% | [6]; [16] 26% | [7]; [16] -4% | [7]; [17] 56% | [7]; at 50.0 µM 39.5% | [8]; at 1.2 µM -8% | [8]; at 3.7 µM 13% | [8]; at 11.0 µM 18% | [8]; at 33.0 µM 17% | [8]; at 100.0 µM 46% | [9]; [16] 14% | [9]; [17] -2% | [9]; at 50.0 µM -5.05% | [10]; at 1.2 µM 6% | [10]; at 3.7 µM 6% | [10]; [16] 2% | [10]; at 11.0 µM 6% | [10]; at 33.0 µM 35% | [10]; at 50.0 µM 29.2% | [11]; at 1.2 µM -19% | [11]; at 3.7 µM -11% | [11]; at 11.0 µM -21% | [11]; at 33.0 µM 2% | [11]; at 100.0 µM 48% | [12]; at 1.2 µM 16% | [12]; at 3.7 µM 10% | [12]; at 11.0 µM 8% | [12]; at 33.0 µM 29% | [12]; at 100.0 µM 46% | [13]; at 1.2 µM 24% | [13]; at 3.7 µM 14% | [13]; at 11.0 µM 15% | [13]; at 33.0 µM 41% | [13]; at 100.0 µM 67% | [14]; [16] 18% | [14]; [17] 67% | [14]; at 50.0 µM -2.7% | [15]; at 1.2 µM 20% | [15]; at 3.7 µM 19% | [15]; at 11.0 µM 35%
